Test results: a collection of fitness landscapes (doi:10.1016/j.celrep.2020.107928)
The full ranking holds about 81,000 sequences; the median of “one-hybrid fitness for binding parS DNA” is about -0.17, and the highest 2% start at about 0.51. This is one part of a sample in which the highest values are shown more often than they occur.

B1: Caulobacter ParB omega fusion; a variant is named by its letters at X, in order, B8GW30 (parent)
chain: MESVVVGEPGMSEGRRGLGRGLSALLGEVDAAPAQAPGEQLGGSREAPIEILQRNPDQPRRTFREEDLEDLSNSIREKGVLQPILVRPSPDTAGEYQIVAGERAWRAAQRAGLKTVPIMVRELDDLAVLEIGIIENVQRADLNVLEEALSYKVLMEKFERTQENIAQTIGKSXSHVANXMRLLXLPDEVQSYLVSGELTAXHARAIAAAADPVALAKQIIEGGLSVRETEALARKAPNLSAGKSKGGRPPRVKDTDTQALESDLSSVLGLDVSIDHRGSTGTLTITYATLEQLDDLCNRLTRGI

Variants of: B1
Assay: one-hybrid fitness for binding parS DNA (scaled: cognate 1, non-cognate 0); higher = stronger binding
Settings: with parS DNA site
Procedure, shortened: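 Fitness is the rescaled log change in variant-to-wild-type read ratio, measured by Illumina sequencing of plasmids before and after bacterial one-hybrid selection. The scale puts cognate at 1 and non-cognate at 0. Selection of Caulobacter ParB libraries, four specificity codons randomised, took place in E. coli USO with a HIS3 reporter, site 19 bp from the promoter, over 48 hours at 37°C on M9-minus-histidine with 0.1 mM IPTG and 5 mM 3-AT.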

one-hybrid fitness for binding parS DNA, 0.998:
RLQC

one-hybrid fitness for binding parS DNA, 0.649:
RGQC

one-hybrid fitness for binding parS DNA, 0.394:
RGNA

one-hybrid fitness for binding parS DNA, 0.46:
RFDA

one-hybrid fitness for binding parS DNA, 0.777:
RHKS

one-hybrid fitness for binding parS DNA, 0.229:
WKKW

one-hybrid fitness for binding parS DNA, 0.825:
RKQC

one-hybrid fitness for binding parS DNA, 0.391:
RMKM

one-hybrid fitness for binding parS DNA, 0.591:
RSLA

one-hybrid fitness for binding parS DNA, 0.442:
RIQY

one-hybrid fitness for binding parS DNA, 0.425:
RWNA

one-hybrid fitness for binding parS DNA, 0.259:
RMVF

one-hybrid fitness for binding parS DNA, 0.301:
RCYH

one-hybrid fitness for binding parS DNA, 0.302:
RHVN

one-hybrid fitness for binding parS DNA, 0.474:
RWRA

one-hybrid fitness for binding parS DNA, 0.63:
RRQC

one-hybrid fitness for binding parS DNA, 0.225:
RGYA

one-hybrid fitness for binding parS DNA, 0.412:
RKVY

one-hybrid fitness for binding parS DNA, 0.496:
RGRA

one-hybrid fitness for binding parS DNA, 0.594:
RGGC

one-hybrid fitness for binding parS DNA, 0.452:
RNLA

one-hybrid fitness for binding parS DNA, 0.764:
RMKT

one-hybrid fitness for binding parS DNA, 0.515:
RSDA

one-hybrid fitness for binding parS DNA, 0.384:
RWLA

one-hybrid fitness for binding parS DNA, 0.533:
RHLA
RFLA

one-hybrid fitness for binding parS DNA, 0.57:
RFNA

one-hybrid fitness for binding parS DNA, 0.874:
RSQT

one-hybrid fitness for binding parS DNA, 0.796:
RCRA

one-hybrid fitness for binding parS DNA, 1.02:
RMQC

one-hybrid fitness for binding parS DNA, 0.966:
RADS

one-hybrid fitness for binding parS DNA, 0.365:
RHKN

one-hybrid fitness for binding parS DNA, 0.875:
RMVT

one-hybrid fitness for binding parS DNA, 0.605:
RLLA
RSRA

one-hybrid fitness for binding parS DNA, 0.495:
RLQY

one-hybrid fitness for binding parS DNA, 0.612:
RALA

one-hybrid fitness for binding parS DNA, 0.595:
RTLA

one-hybrid fitness for binding parS DNA, 0.29:
RWDA

one-hybrid fitness for binding parS DNA, 0.942:
RKVG

one-hybrid fitness for binding parS DNA, 0.596:
RSNA

one-hybrid fitness for binding parS DNA, 0.602:
RSYA

one-hybrid fitness for binding parS DNA, 0.936:
RCQT

one-hybrid fitness for binding parS DNA, 0.609:
RCLA
RMLA

one-hybrid fitness for binding parS DNA, ≤ 0.2:
SREL
FTNN
MTRS
DMPV
RDMM
LDNS
QVVM
RGQF
RGSF
RGSK
RGGM
RGQK
RGGR
AAYP
DGHR
LCSR
YTPT
AYYS
SYRV
VSYR
NTNS
NTLA
NALA
RPLA
NMLA
DTLA
PNHR
LLEW
GIRG
DQFS
PYSY
GART
NSRV
IMIV
ICQC
DFLA
NHLA
SFLA
RELA
DLLA
RDLA
DHLA
YYAL
HRNR
VLTI
QANF
MFMS
QQVT
TCGR
KIYR
FHCT
NRQF
THLI
RMEQ
QDTM
VKRS
HTGH
RANP
RADP
RANH
RADH
YHVS
SKAT
RCTR
DCPY
CRRI
RDQT
REQT
RSQK
RPQT
MKGT
PHAA
CNAG
SQES
CCPY
RKVF
RKKP
RKKD
NRVQ
PLNP
RHQD
RIQQ
REQC
RHQP
RKQQ
RSQQ
VCLS
NNQG
QKHV
RMQF
RLQQ
RDQC
RPQC
RMQL
NRQC
RRQR
NGPC
QQNS
IKKF
DIKG
YPGG
FNTL
LPNG
RPNA
RENA
RPDA
RPRA
YTPK
NRGR
WRHM
TEAW
HGTW
PNLY
DLLY
RDDA
KFNA
REDA
RDRA
CFAA
RNLW
NVSV
DDCG
KMYG
QRCI
APES
SERT
LITT
MNRC
DIAI
ACMT
YQQG
RSPA
DSYA
RHVD
RHKP
KQDV
HTPC
AALR
WLII
YSML
RMKD
RMVR

one-hybrid fitness for binding parS DNA, 0.619:
RCYA

one-hybrid fitness for binding parS DNA, 0.802:
RKKG

one-hybrid fitness for binding parS DNA, 0.927:
RHVS

one-hybrid fitness for binding parS DNA, 1:
RIQC

one-hybrid fitness for binding parS DNA, 0.567:
RCDA

one-hybrid fitness for binding parS DNA, 0.4:
RKQY

one-hybrid fitness for binding parS DNA, 0.96:
RANS

one-hybrid fitness for binding parS DNA, 0.719:
RCNA

one-hybrid fitness for binding parS DNA, 0.994:
RCQC

one-hybrid fitness for binding parS DNA, 0.951:
RHQC

one-hybrid fitness for binding parS DNA, 0.958:
RSQC

one-hybrid fitness for binding parS DNA, 0.672:
RGSC
